Targets with a hit are over-represented here; the source holds about 8,800 in all. About 0.5% of all pairs of compound and target were hits. A number with no mark means an inactive call.
How the values were obtained:
Experiment in all cases: log2 fold change, soluble protein after heating vs DMSO (PISA); higher = thermal stabilisation; K562 lysate, 10 uM; active = over 0.2 and 3.5 SD of the protein, either way, in both replicates (recomputed)
lapatinib = compound: CS(=O)(=O)CCNCc1ccc(-c2ccc3ncnc(Nc4ccc(OCc5cccc(F)c5)c(Cl)c4)c3c2)o1 [lapatinib]
Method in brief: (§1)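 A 30 min treatment with 10 μM compound was applied to crude K562 extract at 1 mg/mL protein in PBS pH 7.4 with 1 mM MgCl2. Heating for 3 min spanned 48°C-58°C, after which aliquots were pooled, adjusted to 0.5% NP-40 at 4°C and spun at 21,000xg for 90 min. TMTpro 16plex LC-MS/MS of the supernatant, with channel sums equalised, gave values recorded as log-two fold change in thermal stability against solvent controls, from duplicates.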

pictilisib = compound: CS(=O)(=O)N1CCN(Cc2cc3nc(-c4cccc5[nH]ncc45)nc(N4CCOCC4)c3s2)CC1 [pictilisib]
Method in brief: as §1

crizotinib = compound: C[C@@H](Oc1cc(-c2cnn(C3CCNCC3)c2)cnc1N)c1c(Cl)ccc(F)c1Cl [crizotinib]
Method in brief: as §1

[1] = compound: C[C@H](C1=CC=C(C=C1)C(=O)NC2=C3C=CNC3=NC=C2)N
Method in brief: as §1

duvelisib = compound: C[C@H](Nc1ncnc2nc[nH]c12)c1cc2cccc(Cl)c2c(=O)n1-c1ccccc1 [duvelisib]
Method in brief: as §1

gandotinib = compound: Cc1cc(Nc2cc(CN3CCOCC3)c3nc(C)c(Cc4ccc(Cl)cc4F)n3n2)n[nH]1 [gandotinib]
Method in brief: as §1

tozasertib = compound: Cc1cc(Nc2cc(N3CCN(C)CC3)nc(Sc3ccc(NC(=O)C4CC4)cc3)n2)n[nH]1 [tozasertib]
Method in brief: as §1

doramapimod = compound: Cc1ccc(-n2nc(C(C)(C)C)cc2NC(=O)Nc2ccc(OCCN3CCOCC3)c3ccccc23)cc1 [doramapimod]
Method in brief: as §1

bafetinib = compound: Cc1ccc(NC(=O)c2ccc(CN3CC[C@H](N(C)C)C3)c(C(F)(F)F)c2)cc1Nc1nccc(-c2cncnc2)n1 [bafetinib]
Method in brief: as §1

[2] = compound: Cc1cccc(CC(=O)N2CCc3c2ccc(-c2cn(C)c4ncnc(N)c24)c3F)n1
Method in brief: as §1

nilotinib = compound: Cc1cn(-c2cc(NC(=O)c3ccc(C)c(Nc4nccc(-c5cccnc5)n4)c3)cc(C(F)(F)F)c2)cn1 [nilotinib]
Method in brief: as §1

[3] = compound: Cc1nc(Nc2n[nH]c3c2CN(C(=O)N[C@H](CN(C)C)c2ccccc2)C3(C)C)c2sccc2n1
Method in brief: as §1

dasatinib = compound: Cc1nc(Nc2ncc(C(=O)Nc3c(C)cccc3Cl)s2)cc(N2CCN(CCO)CC2)n1 [dasatinib]
Method in brief: as §1

[4] = compound: Cc1ncc(-c2ccnc(Nc3ccc(S(C)(=O)=O)cc3)n2)n1C(C)C
Method in brief: as §1

[5] = compound: Cn1cc(-c2ccc3c(c2)CCN3C(=O)Cc2cccc(C(F)(F)F)c2)c2c(N)ncnc21
Method in brief: as §1

quisinostat = compound: Cn1cc(CNCC2CCN(c3ncc(C(=O)NO)cn3)CC2)c2ccccc21 [quisinostat]
Method in brief: as §1

tipifarnib = compound: Cn1cncc1[C@@](N)(c1ccc(Cl)cc1)c1ccc2c(c1)c(-c1cccc(Cl)c1)cc(=O)n2C [tipifarnib]
Method in brief: as §1

[6] = compound: NC(=O)Nc1cc(-c2cccc(F)c2)sc1C(=O)N[C@H]1CCCNC1
Method in brief: as §1

[7] = compound: NC(=O)c1cnc(N[C@@H]2CCCC[C@@H]2N)nc1Nc1cccc(-n2nccn2)c1
Method in brief: as §1

[8] = compound: NC1(c2ccc(-c3nc4ccn5c(=O)[nH]nc5c4cc3-c3ccccc3)cc2)CCC1
Method in brief: as §1

UniProt Q9UPT9, sequence (Q9UPT9 whole entry, looked up): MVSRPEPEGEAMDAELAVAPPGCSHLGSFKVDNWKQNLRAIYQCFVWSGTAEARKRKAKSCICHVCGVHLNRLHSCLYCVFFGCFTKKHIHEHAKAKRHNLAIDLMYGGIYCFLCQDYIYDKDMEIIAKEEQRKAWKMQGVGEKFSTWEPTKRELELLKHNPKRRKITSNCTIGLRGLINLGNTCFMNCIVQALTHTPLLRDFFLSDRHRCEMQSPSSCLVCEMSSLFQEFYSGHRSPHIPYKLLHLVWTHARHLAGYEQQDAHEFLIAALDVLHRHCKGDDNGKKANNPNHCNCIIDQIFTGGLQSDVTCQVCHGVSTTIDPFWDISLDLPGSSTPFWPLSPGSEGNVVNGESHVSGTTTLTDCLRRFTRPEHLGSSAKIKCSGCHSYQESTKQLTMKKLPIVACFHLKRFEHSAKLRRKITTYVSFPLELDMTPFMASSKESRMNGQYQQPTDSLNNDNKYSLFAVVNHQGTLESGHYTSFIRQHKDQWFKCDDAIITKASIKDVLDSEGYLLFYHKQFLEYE
UniProt P30291, sequence (P30291 whole entry, looked up): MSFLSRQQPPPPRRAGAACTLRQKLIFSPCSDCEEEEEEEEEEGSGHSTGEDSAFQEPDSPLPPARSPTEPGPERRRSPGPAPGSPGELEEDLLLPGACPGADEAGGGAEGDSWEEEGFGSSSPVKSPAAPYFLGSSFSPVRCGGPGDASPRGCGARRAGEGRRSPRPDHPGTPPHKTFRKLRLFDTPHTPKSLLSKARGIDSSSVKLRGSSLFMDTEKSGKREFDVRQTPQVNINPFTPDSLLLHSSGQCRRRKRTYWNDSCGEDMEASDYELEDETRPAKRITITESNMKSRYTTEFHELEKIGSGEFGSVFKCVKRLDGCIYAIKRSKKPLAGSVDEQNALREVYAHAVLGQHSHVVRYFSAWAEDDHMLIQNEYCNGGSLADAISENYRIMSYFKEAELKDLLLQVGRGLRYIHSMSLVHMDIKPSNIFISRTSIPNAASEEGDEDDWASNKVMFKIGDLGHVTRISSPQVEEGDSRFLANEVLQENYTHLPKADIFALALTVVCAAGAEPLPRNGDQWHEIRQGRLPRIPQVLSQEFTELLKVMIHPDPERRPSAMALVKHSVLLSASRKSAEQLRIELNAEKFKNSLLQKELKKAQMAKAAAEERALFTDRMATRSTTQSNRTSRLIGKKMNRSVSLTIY
UniProt Q9Y6I7, sequence (Q9Y6I7 whole entry, looked up): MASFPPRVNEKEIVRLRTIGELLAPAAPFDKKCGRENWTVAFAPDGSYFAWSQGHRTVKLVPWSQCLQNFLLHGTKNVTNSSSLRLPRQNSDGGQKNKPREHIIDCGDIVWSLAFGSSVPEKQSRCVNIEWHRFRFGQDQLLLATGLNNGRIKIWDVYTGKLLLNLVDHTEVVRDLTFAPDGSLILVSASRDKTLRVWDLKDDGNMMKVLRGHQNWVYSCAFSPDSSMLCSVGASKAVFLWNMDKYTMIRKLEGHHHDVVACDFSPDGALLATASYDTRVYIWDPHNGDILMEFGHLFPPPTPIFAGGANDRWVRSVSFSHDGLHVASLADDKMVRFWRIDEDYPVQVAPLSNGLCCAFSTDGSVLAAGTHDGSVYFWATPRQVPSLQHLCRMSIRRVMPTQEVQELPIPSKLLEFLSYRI
UniProt A7E2V4, sequence (A7E2V4 whole entry, looked up): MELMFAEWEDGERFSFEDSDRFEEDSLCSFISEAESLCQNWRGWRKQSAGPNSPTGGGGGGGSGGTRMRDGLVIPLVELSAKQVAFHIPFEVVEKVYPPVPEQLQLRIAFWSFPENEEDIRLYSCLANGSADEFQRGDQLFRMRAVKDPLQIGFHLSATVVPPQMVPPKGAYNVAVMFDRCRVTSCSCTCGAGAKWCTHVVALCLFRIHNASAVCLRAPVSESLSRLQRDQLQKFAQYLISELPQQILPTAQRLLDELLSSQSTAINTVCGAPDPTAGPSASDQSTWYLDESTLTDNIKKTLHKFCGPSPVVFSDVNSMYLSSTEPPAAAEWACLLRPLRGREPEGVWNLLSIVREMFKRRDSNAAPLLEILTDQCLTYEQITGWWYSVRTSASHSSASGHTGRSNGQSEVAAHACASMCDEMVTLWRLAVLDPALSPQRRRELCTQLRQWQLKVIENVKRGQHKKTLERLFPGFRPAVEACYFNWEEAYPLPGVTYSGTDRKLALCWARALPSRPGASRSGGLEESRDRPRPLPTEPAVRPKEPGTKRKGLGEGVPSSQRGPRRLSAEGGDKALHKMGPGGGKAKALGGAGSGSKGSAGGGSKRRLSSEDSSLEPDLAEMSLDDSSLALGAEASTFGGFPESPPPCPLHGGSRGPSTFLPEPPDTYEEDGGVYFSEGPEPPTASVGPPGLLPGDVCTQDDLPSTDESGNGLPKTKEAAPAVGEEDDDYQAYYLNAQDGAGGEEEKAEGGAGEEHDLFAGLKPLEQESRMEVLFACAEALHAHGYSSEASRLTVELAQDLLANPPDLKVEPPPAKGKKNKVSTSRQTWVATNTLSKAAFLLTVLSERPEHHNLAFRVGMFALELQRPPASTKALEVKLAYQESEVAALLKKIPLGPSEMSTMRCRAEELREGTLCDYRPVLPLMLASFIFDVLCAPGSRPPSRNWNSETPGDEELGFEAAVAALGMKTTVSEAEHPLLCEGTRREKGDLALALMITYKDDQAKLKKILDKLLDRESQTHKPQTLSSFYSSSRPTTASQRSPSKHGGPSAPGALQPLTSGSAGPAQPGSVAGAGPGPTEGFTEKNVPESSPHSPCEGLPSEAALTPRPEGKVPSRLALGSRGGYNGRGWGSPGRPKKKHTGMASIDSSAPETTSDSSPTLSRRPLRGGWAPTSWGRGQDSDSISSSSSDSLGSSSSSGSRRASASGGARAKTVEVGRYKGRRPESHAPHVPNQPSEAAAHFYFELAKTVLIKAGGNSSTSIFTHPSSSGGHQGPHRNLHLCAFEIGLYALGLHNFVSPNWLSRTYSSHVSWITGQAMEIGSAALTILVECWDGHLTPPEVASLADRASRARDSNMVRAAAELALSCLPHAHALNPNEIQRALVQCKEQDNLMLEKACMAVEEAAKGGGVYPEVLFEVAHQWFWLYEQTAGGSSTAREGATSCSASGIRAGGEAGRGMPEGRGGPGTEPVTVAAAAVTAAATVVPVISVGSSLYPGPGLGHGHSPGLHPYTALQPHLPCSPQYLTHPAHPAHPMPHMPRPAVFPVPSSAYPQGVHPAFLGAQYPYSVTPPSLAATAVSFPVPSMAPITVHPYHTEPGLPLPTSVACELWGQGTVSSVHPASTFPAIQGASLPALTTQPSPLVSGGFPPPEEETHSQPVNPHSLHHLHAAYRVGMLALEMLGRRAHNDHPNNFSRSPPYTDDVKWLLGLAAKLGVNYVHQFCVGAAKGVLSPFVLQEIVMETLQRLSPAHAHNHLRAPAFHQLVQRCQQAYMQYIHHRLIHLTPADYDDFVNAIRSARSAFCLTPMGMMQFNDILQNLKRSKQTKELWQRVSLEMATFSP
UniProt Q6WRX3, sequence (Q6WRX3 whole entry, looked up): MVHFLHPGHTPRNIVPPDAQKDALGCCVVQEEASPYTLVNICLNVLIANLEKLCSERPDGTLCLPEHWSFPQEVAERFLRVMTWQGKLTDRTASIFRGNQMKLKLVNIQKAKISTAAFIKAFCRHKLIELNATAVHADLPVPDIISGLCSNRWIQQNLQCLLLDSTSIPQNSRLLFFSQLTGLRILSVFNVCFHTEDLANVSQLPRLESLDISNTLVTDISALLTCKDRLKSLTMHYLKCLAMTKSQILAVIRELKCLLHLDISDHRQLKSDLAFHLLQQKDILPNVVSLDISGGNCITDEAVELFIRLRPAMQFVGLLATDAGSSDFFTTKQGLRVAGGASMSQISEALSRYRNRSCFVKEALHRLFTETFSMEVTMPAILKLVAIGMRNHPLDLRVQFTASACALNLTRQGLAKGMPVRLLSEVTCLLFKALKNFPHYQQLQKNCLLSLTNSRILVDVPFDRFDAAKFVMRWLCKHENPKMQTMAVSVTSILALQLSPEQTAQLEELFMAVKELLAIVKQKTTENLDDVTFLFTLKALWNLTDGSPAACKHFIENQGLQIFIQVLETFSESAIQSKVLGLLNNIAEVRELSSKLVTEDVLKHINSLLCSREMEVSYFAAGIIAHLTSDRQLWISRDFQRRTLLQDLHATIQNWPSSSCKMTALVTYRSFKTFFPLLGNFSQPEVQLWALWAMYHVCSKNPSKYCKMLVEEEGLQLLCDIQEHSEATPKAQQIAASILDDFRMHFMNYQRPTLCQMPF
UniProt Q9Y2X9, sequence (Q9Y2X9 whole entry, looked up): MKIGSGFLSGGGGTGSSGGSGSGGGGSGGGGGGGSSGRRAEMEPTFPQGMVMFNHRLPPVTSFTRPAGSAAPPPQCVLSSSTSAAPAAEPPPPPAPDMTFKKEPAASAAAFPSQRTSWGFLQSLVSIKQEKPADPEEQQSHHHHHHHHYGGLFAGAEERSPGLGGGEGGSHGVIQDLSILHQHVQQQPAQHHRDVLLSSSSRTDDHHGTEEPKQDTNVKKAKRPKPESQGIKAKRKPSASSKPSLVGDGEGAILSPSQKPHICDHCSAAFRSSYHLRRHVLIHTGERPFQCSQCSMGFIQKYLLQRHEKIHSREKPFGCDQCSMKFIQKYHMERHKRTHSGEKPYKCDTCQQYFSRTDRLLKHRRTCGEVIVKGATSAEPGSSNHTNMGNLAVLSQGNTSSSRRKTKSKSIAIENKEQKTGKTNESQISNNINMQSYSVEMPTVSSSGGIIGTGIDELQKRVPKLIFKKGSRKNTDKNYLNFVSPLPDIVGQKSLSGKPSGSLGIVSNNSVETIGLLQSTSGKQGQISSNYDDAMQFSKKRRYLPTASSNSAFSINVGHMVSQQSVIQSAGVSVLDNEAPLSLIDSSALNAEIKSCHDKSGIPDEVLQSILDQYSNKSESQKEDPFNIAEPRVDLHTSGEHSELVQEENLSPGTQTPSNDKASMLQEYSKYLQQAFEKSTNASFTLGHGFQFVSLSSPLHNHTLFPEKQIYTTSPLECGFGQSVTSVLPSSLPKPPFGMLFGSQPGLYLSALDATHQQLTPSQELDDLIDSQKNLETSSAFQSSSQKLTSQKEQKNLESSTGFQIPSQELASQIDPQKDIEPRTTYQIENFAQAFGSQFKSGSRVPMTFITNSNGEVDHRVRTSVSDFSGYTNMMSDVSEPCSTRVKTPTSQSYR

Target	log2 fold change (lapatinib)	log2 fold change (pictilisib)	log2 fold change (crizotinib)	log2 fold change [1]	log2 fold change (duvelisib)	log2 fold change (gandotinib)	log2 fold change (tozasertib)	log2 fold change (doramapimod)	log2 fold change (bafetinib)	log2 fold change [2]	log2 fold change (nilotinib)	log2 fold change [3]	log2 fold change (dasatinib)	log2 fold change [4]	log2 fold change [5]	log2 fold change (quisinostat)	log2 fold change (tipifarnib)	log2 fold change [6]	log2 fold change [7]	log2 fold change [8]
WRNIP1 (UniProt Q96S55)	-0.021	-0.043	0	0.054	0.012	-0.047	0.022	0.001	-0.043	0.045	-0.008	0.002	-0.018	-0.05	0.066	-0.035	-0.02	0.053	-0.008	-0.001
ZBTB40 (UniProt Q9NUA8)	0.022	–	0.036	-0.249	0.018	0.219	–	-0.02	–	0.004	-0.076	0.29	-0.024	0.086	-0.051	-0.01	0.078	-0.018	0.004	0.058
UTRN isoform 2 (UniProt P46939)	–	0.01	–	-0.009	–	0.04	-0.077	–	-0.175	-0.018	–	–	–	–	–	–	–	–	–	0.21
ZNF644 (UniProt Q9H582)	–	-0.133	-0.026	0.04	-0.069	-0.015	0.015	0.037	-0.165	0.086	-0.062	0.153	0.066	0.017	-0.061	-0.026	-0.012	0.058	–	-0.167
WIPI2 isoform 6 (UniProt Q9Y4P8)	–	-0.102	–	0.025	–	0.181	–	–	-0.013	-0.089	–	–	–	–	–	–	–	–	–	–
ZYG11A (UniProt Q6WRX3)	-0.301	0.031	–	-0.306	–	0.192	–	–	-0.378	0.323	0.151	-0.077	–	-0.227	–	–	-0.124	–	0.085	-0.068
ZNF281 (UniProt Q9Y2X9)	–	–	0.003	–	0.029	–	–	0.02	–	–	–	–	-0.041	–	0.031	0.151	–	-0.028	–	0.02
ZC3H13 (UniProt Q5T200)	-0.013	-0.022	-0.057	0.039	0.041	-0.063	0.062	0.149	0.017	0.102	-0.033	0.137	-0.035	0.144	-0.044	-0.067	-0.184	0.002	0.028	-0.049
VASN (UniProt Q6EMK4)	–	–	–	–	-0.119	–	0.08	–	–	–	–	–	0.081	–	0.027	–	–	–	–	-0.059
ZFYVE19 isoform 3 (UniProt Q96K21)	0.114	-0.02	–	–	–	–	–	–	-0.013	–	–	–	–	–	–	–	–	–	-0.002	–
URGCP (UniProt Q8TCY9)	–	-0.025	–	–	0.158	–	–	–	-0.137	–	0.028	0.079	-0.204	-0.04	-0.145	–	-0.008	–	–	–
ZSWIM8 isoform 4 (UniProt A7E2V4)	–	-0.253	0.027	-0.027	-0.145	-0.153	0.169	-0.084	-0.257	0.205	-0.009	0.129	0.085	0.07	0.042	-0.051	-0.065	0.067	–	-0.112
ULK3 isoform 4 (UniProt Q6PHR2)	0.059	-0.008	-0.088	0.113	0.065	-0.08	0.059	-0.15	0.041	0.354	–	–	0.035	–	-0.181	-0.11	–	0.296	0.133	-0.157
USP22 (UniProt Q9UPT9)	–	0.001	-0.072	0.004	-0.006	-0.148	0.036	-0.029	-0.032	0.019	-0.032	0.002	0.022	0.037	0.028	-0.065	-0.028	0.004	–	-0.012
ZKSCAN8 (UniProt Q15776)	0.08	–	-0.151	–	0.068	–	-0.014	0.082	–	–	0.05	0.015	-0.096	-0.03	0.026	-0.134	0.101	0.005	-0.029	-0.064
WAS (UniProt P42768)	–	-0.027	–	-0.16	-0.194	-0.057	-0.127	–	-0.065	0.103	0.636 (active)	-0.102	0.095	0.318	0.129	–	-0.064	–	–	0.025
WSB1 (UniProt Q9Y6I7)	–	–	–	0.12	-0.137	-1.11 (active)	–	–	–	-0.674	–	–	-0.194	–	0.012	–	–	–	–	–
YBEY (UniProt P58557)	–	–	–	–	0.049	–	0.035	–	–	–	–	–	0.067	–	-0.083	–	–	–	–	0.044
WEE1 (UniProt P30291)	-0.034	-0.047	-0.141	–	0.033	–	0.011	0.183	0.068	–	-0.002	0.001	0.397 (active)	-0.033	-0.002	-0.069	-0.007	0.223	-0.106	-0.044
XPOT (UniProt F5GYW6)	-0.115	–	–	–	–	–	–	–	–	–	–	–	–	–	–	–	–	–	-0.192	–
ZDHHC17 (UniProt Q8IUH5)	0.042	–	0.098	-0.778 (active)	-0.301	0.037	-0.025	0.11	–	0.17	-0.164	0.039	-0.096	-0.115	-0.028	0.045	0.118	-0.118	-0.047	–
UNKL (UniProt E9PDK2)	–	-0.113	-0.078	–	0.184	–	-0.039	0.07	-0.041	–	–	–	-0.216	–	0.006	0.015	–	0.045	–	–
